Test systems include DU-145 prostate; K-562 leukemia; MALME-3M melanoma; MDA-MB-231 breast; RXF 393 renal; SF-268 CNS; SF-295 CNS; SF-539 CNS; UACC-257 melanoma; M14 melanoma; HCT-15 colon; HT29 colon; SNB-75 CNS; SNB-19 CNS; U251 CNS; PC-3 prostate; SK-MEL-5 melanoma; UACC-62 melanoma; LOX IMVI melanoma; SK-MEL-28 melanoma.
Common to all, as to assay: NCI-60 one-dose screen, 48 h (100 = growth as untreated, 0 = no growth, -100 = all killed)
Conditions in all cases: 10 µM unless noted

The structures appear in SMILES notation. Compounds without any hit were thinned out: in the full panel of roughly 83,000, 20% have a hit.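 Activity criterion: percent growth below 10, measured after cells in 96-well plates were exposed to a single compound concentration for 48 hours.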 Values without a mark were called inactive. Calls of active or inactive are those of the source.

In the case of `COc1ccc(-c2cc(-c3ccc(Cl)cc3)nc(SCCCCCCC(=O)NO)n2)cc1`, the growth is 24.6% in the assay with DU-145 prostate; 20.1% in the assay on K-562 leukemia; 11.7% in the assay on MALME-3M melanoma; 45.8% in the assay on MDA-MB-231 breast; -0.367% (active) with RXF 393 renal; 31.7% with SF-268 CNS. Further, the growth in the assay with SF-295 CNS was 36.3%; in the assay on SF-539 CNS it was 34.8%; in the assay on UACC-257 melanoma it was 23%; with M14 melanoma, 22.3%; in the assay on HCT-15 colon, 15.5%; in the assay with HT29 colon, 10.8%. Besides, the growth was 34.5% in the assay with SNB-75 CNS; 35.9% with SNB-19 CNS; 19% in the assay with U251 CNS; 49.2% in the assay on PC-3 prostate; -6.04% (active) with SK-MEL-5 melanoma; 14.9% in the assay with UACC-62 melanoma. Besides, the growth was -17.6% (active) with LOX IMVI melanoma and 57.6% in the assay on SK-MEL-28 melanoma.

Regarding `CCn1cc(-c2[nH]c(=S)ncc2-c2ccc(Cl)cc2)c(-c2ccc(Br)cc2)n1`, the growth in the assay with DU-145 prostate is 100%; with K-562 leukemia it was 120%; with MALME-3M melanoma, 108%; with MDA-MB-231 breast it was 89.1%; in the assay on RXF 393 renal, 109%; with SF-268 CNS it was 75.1%. For the same molecule, the growth with SF-295 CNS is 68.4%; in the assay on SF-539 CNS, 87.5%; with UACC-257 melanoma, 84.8%; in the assay with M14 melanoma, 66.7%; in the assay on HCT-15 colon it was 85.5%; with HT29 colon, 92.1%. Moreover, the growth in the assay on SNB-75 CNS is 99.1%; with SNB-19 CNS, 75.6%; with U251 CNS, 74.3%; with PC-3 prostate, 64.3%; with SK-MEL-5 melanoma, 86.4%; in the assay on UACC-62 melanoma it was 76.7%. Moreover, the growth is 86.8% in the assay with LOX IMVI melanoma and 73.7% with SK-MEL-28 melanoma.

For the molecule `COc1ccc(C(=O)CSc2nccc(Nc3ccc(C(=O)O)cc3)n2)cc1`, the growth was 107% in the assay with DU-145 prostate; 115% in the assay on K-562 leukemia; 93% with MALME-3M melanoma; 102% with MDA-MB-231 breast; 99% with RXF 393 renal; 96.6% with SF-268 CNS. Further, the growth in the assay on SF-295 CNS was 104%; with SF-539 CNS, 99.9%; with UACC-257 melanoma, 96.6%; in the assay with M14 melanoma it was 92.1%; in the assay with HCT-15 colon, 100%; with HT29 colon it was 104%. Besides, the growth was 102% in the assay with SNB-75 CNS; 101% in the assay with SNB-19 CNS; 98% in the assay with U251 CNS; 102% with PC-3 prostate; 93.6% with SK-MEL-5 melanoma; 89.7% in the assay with UACC-62 melanoma. Besides, the growth in the assay on LOX IMVI melanoma was 101%; with SK-MEL-28 melanoma, 100%.

For `O=C(N=c1n(-c2ccccc2)nc2n1CCN2C1=NCCN1C(=O)c1ccc(Cl)cc1)c1ccc(Cl)cc1`, the growth is 92.2% with DU-145 prostate; 47.1% with K-562 leukemia; 91.2% with MALME-3M melanoma; 82.4% in the assay on MDA-MB-231 breast; 48.6% with RXF 393 renal; 72.9% with SF-268 CNS. In addition, the growth with SF-295 CNS is 86.2%; in the assay on SF-539 CNS, 80.2%; in the assay on UACC-257 melanoma it was 103%; with M14 melanoma it was 62.5%; in the assay on HCT-15 colon it was 57%; in the assay with HT29 colon, 59.7%. Further, the growth is 68.8% in the assay with SNB-75 CNS; 85.8% with SNB-19 CNS; 72.8% with U251 CNS; 47.5% in the assay on PC-3 prostate; 70.9% with SK-MEL-5 melanoma; 73.6% in the assay with UACC-62 melanoma. Further, the growth in the assay on LOX IMVI melanoma is 86.6%; in the assay with SK-MEL-28 melanoma, 88.8%.

As to `O=C(O)c1cn(C2CC2)c2cc(N3CCN(Cc4cc(Cl)ccc4O)CC3)c(F)cc2c1=O`, the growth in the assay on DU-145 prostate was 95.2%; with K-562 leukemia it was 46.5%; with MALME-3M melanoma, 80.7%; in the assay with MDA-MB-231 breast it was 71.3%; in the assay with RXF 393 renal it was 60.2%; in the assay with SF-268 CNS, 75.8%. Besides, the growth in the assay with SF-295 CNS was 34.3%; in the assay on SF-539 CNS, 74%; with UACC-257 melanoma, 80.7%; with M14 melanoma it was 59.2%; with HCT-15 colon, 45.7%; in the assay with HT29 colon, 44.9%. Moreover, the growth in the assay with SNB-75 CNS is 67.6%; in the assay with SNB-19 CNS, 60.2%; with U251 CNS, 36.6%; in the assay with PC-3 prostate it was 54.7%; with SK-MEL-5 melanoma, 58.8%; in the assay with UACC-62 melanoma, 54.9%. Further, the growth is 57.1% in the assay on LOX IMVI melanoma and 71.7% in the assay on SK-MEL-28 melanoma.

In the case of `COc1ccc(N(c2nc(-c3ccc([N+](=O)[O-])cc3)cs2)C(C)C)cc1`, the growth in the assay on DU-145 prostate is 86.1%; in the assay on K-562 leukemia, 55.1%; in the assay on MALME-3M melanoma, 94.6%; with MDA-MB-231 breast, 73.9%; in the assay with RXF 393 renal, 102%; with SF-268 CNS, 83.5%. For the same molecule, the growth in the assay on SF-295 CNS is 89.8%; with SF-539 CNS, 88.7%; in the assay with UACC-257 melanoma, 80.5%; in the assay on M14 melanoma, 89.9%; in the assay on HCT-15 colon it was 88%; with HT29 colon it was 97.2%. Besides, the growth was 103% with SNB-75 CNS; 89.9% with SNB-19 CNS; 90.3% in the assay on U251 CNS; 84% with PC-3 prostate; 78.9% in the assay on SK-MEL-5 melanoma; 68.4% in the assay on UACC-62 melanoma. Moreover, the growth with LOX IMVI melanoma is 80.9%; in the assay with SK-MEL-28 melanoma, 103%.

As for `CCN(CC)c1ccc(/C=C/c2ccc3cc(C)ccc3[n+]2CC)cc1`, the growth was 20.1% with DU-145 prostate; 6.51% (active) in the assay on K-562 leukemia; -2.01% (active) with MALME-3M melanoma; 21.3% in the assay on MDA-MB-231 breast; 11.8% with RXF 393 renal; 27.7% with SF-268 CNS. Besides, the growth in the assay with SF-295 CNS was -22% (active); in the assay on SF-539 CNS it was 11.5%; with UACC-257 melanoma it was -19% (active); in the assay with M14 melanoma, 2.07% (active); with HCT-15 colon, 13.3%; in the assay on HT29 colon it was -14.4% (active). The growth with SNB-75 CNS was 7.55% (active); in the assay on SNB-19 CNS, 24.8%; with U251 CNS it was 9.59% (active); in the assay with PC-3 prostate it was -0.319% (active); in the assay with SK-MEL-5 melanoma, -97.5% (active); in the assay with UACC-62 melanoma, 1.47% (active). The growth in the assay with LOX IMVI melanoma is -8.32% (active); in the assay with SK-MEL-28 melanoma, 2.66% (active).

The record behind these values is PubChem BioAssay (NCI).
